Assay results as given in the supplement of paper PMC13380429.

What was measured:
[1] = test system: Vero E6 infected with SARS-CoV-2; experiment: morphology score (similarity to uninfected cells); higher = more like uninfected cells; conditions: 24 h
[2] = test system: Vero E6 infected with SARS-CoV-2; experiment: SARS-CoV-2 infection rate relative to infected DMSO; higher = more infection, active = 60 or less; conditions: 24 h

| Compound | morphology score [1] | SARS-CoV-2 infection rate [2] |
| --- | --- | --- |
| Oc1ccc(Cl)cc1Cc1cc(Cl)ccc1O [dichlorophen] (10 µM) | 0.14 | 99.5% (inactive) |
| Cc1ccc(C)c(Oc2ccncc2C(=O)N2CCN(C3CC3)c3ccccc32)c1 (10 µM) | 0.133 | 108% (inactive) |
| O=C(CCN1CCN(C(=O)OCc2cc(Cl)cc(Cl)c2)CC1)c1ccc2[nH]c(=O)oc2c1 (10 µM) | 0.127 | 99.5% (inactive) |
| Cc1cc(CC(=O)O)n(C)c1C(=O)c1ccc(Cl)cc1 [zomepirac] (10 µM) | 0.117 | 104% (inactive) |
| CN1CCN(c2ccc(-c3cccc(CN4CCOCC4)c3)cc2NC(=O)c2c[nH]c(=O)cc2C(F)(F)F)CC1 (10 µM) | 0.0309 | 115% (inactive) |
| CC(NCCc1ccc(O)cc1)C(O)c1ccc(O)cc1 (configuration not stated) [ritodrine] (10 µM) | 0.154 | 96% (inactive) |
| CCOC(=O)[C@@]1(CCCCCCOc2ccc(Cl)cc2)CO1 [etomoxir] (10 µM) | -0.0546 | 109% (inactive) |
| NNC(=O)CN1C(=O)CN=C(c2ccccc2)c2cc(Br)ccc21 [gidazepam] (10 µM) | 0.101 | 100% (inactive) |
| CC(C)N1Cc2cc(S(C)(=O)=O)ccc2N(CCN2CC=C(c3c[nH]c4cc(F)ccc34)CC2)S1(=O)=O (10 µM) | 0.178 | 97.5% (inactive) |
| O=S(=O)(O)c1ccc(-c2c3nc(c(-c4ccc(S(=O)(=O)O)cc4)c4ccc([nH]4)c(-c4ccc(S(=O)(=O)O)cc4)c4nc(c(-c5ccc(S(=O)(=O)O)cc5)c5ccc2[nH]5)C=C4)C=C3)cc1 (10 µM) | -0.0273 | 102% (inactive) |
| CNC(=O)CN1CCC(Oc2cc3c(Nc4cccc(Cl)c4F)ncnc3cc2OC)CC1 (0.833333 µM) | -0.193 | 107% (inactive) |
| CCOC(=O)[C@H](CCc1ccccc1)N[C@H]1CS[C@H](c2cccs2)CN(CC(=O)O)C1=O [temocapril] (10 µM) | 0.0304 | 114% (inactive) |
| C=CC(=O)Nc1ccc2ncnc(Nc3ccc(OCc4cccc(F)c4)c(Cl)c3)c2c1 (10 µM) | -0.0546 | 102% (inactive) |
| Cn1cc([S+](C)[O-])c(=O)c2ccc(F)cc21 (configuration not stated) [flosequinan] (10 µM) | 0.195 | 96.5% (inactive) |
| CC(C)C(=O)SCCCCC[C@H](NC(=O)OC(C)(C)C)C(=O)NC12CC3CC(CC(C3)C1)C2 (10 µM) | -0.113 | 97% (inactive) |
| C=C(CC)C(=O)c1ccc(OCC(=O)O)c(Cl)c1Cl [etacrynic-acid] (10 µM) | -0.0164 | 98.5% (inactive) |
| O=C(Nc1nc(-c2cc(Cl)cs2)c(N2CCN(C3CCCCC3)CC2)s1)c1cnc(N2CCC(C(=O)O)CC2)c(Cl)c1 [avatrombopag] (10 µM) | 0.0997 | 100% (inactive) |
| Cc1[nH]c(/C=C2\C(=O)Nc3ccccc32)c(C)c1CCC(=O)O [orantinib] (10 µM) | 0.123 | 92.5% (inactive) |
| CC(=O)O[C@@]12CO[C@@H]1C[C@H](O)[C@@]1(C)C(=O)[C@H](O)C3=C(C)[C@@H](O)C[C@@](O)([C@@H](OC(=O)c4ccccc4)[C@H]21)C3(C)C [10-deacetylbaccatin] (10 µM) | 0.18 | 109% (inactive) |
| COc1ccc2c(c1)C(=O)N(CCc1ccc(S(=O)(=O)NC(=O)NC3CCCCC3)cc1)C(=O)C2(C)C [gliquidone] (10 µM) | 0.283 | 98.5% (inactive) |
| C[C@H](Nc1ncnc2[nH]cnc12)c1nc2ccc(F)cc2c(=O)n1-c1ccccc1 [acalisib] (0.833333 µM) | -0.115 | 110% (inactive) |
| CO/N=C1\C[C@]2(C[C@@H]3C[C@@H](C/C=C(\C)C[C@@H](C)/C=C/C=C4\CO[C@@H]5[C@H](O)C(C)=C[C@@H](C(=O)O3)[C@]45O)O2)O[C@H](/C(C)=C/C(C)C)[C@H]1C [moxidectin] (10 µM) | 0.272 | 98.5% (inactive) |
| O=C(O)c1cccnc1C(=O)O [quinolinic-acid] (10 µM) | 0.107 | 108% (inactive) |
| CN(C(=O)CCCOc1ccc2[nH]c(=O)ccc2c1)C1CCCCC1 [cilostamide] (10 µM) | -0.131 | 103% (inactive) |
| CCCNC(=O)N1N=C(c2ccc(N)cc2)c2cc3c(cc2C1C)OCO3 (configuration not stated) (10 µM) | 0.256 | 96.5% (inactive) |
| CC(COc1ccccc1Cc1ccccc1)N1CCCCC1 (configuration not stated) [benproperine] (10 µM) | 0.214 | 79% (inactive) |
